Results reported in article PMC7819943, “Rice protein-binding microarrays: a tool to detect cis-acting elements near promoter regions in rice”.
Whole data set: some 68,000 sequences, median “fluorescence intensity (a.u.)” near 9,100, cut for the highest 2% near 16,000. Many of the other results were omitted from the sample, so the highest values are more common in it than they were.

These sequences were tested against OsWRKY34 (Oryza sativa, UniProt Q0JBA9 1-250) (assay: protein-binding microarray (RPBM); PBS, 2% BSA, 51.3 ng/ul salmon testes DNA, 50 uM zinc acetate, 200 nM TF, 25 C, 1 h; high values mean tight binding). Settings: protein: recombinant; tags: N-terminal polyhistidine and DsRed monomer fusion (pET32a); label: CyDye5-dUTP incorporated in the synthesized complementary strand; 3' TTTTT single-stranded linker to array surface; dsDNA, one strand shown.
Sequence of OsWRKY34 (Q0JBA9 entry or part of it): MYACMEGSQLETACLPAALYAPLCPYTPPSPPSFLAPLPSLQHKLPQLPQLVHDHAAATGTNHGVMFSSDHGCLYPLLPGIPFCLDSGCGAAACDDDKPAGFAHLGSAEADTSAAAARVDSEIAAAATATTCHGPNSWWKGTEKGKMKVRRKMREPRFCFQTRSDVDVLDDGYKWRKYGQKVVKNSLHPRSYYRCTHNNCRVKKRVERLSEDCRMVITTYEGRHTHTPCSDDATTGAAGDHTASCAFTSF
In short: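 Per-feature fluorescence intensity (arbitrary units), read on an Axon 4000B scanner, is the binding signal. Transcription factors carrying an N-terminal polyhistidine tag and DsRed fusion were expressed in E. coli BL21-CodonPlus and purified on Ni–NTA. A custom Agilent array, made double-stranded by primer extension with Cy5-dUTP and blocked with 2% BSA, was incubated with 200 nM protein in PBS, 2% BSA, salmon testes DNA and 50 µM zinc acetate at 25 °C for 1 h and then washed.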
With “CCTCGCCGTCGCCGGTCCTCGTCTCCTCCTCTATCTATATCGGAGTCACCTAGTGCAG” the binding signal was 8600 fluorescence intensity (a.u.).
For “GAAAAGCCACTAATCTCCAACCTCGTCTACACTTCTCCAACGGAGTCACCTAGTGCAG”, the binding signal was 8970 fluorescence intensity (a.u.).
“ACCATCTTATTTAACGTAAAATATTTAATTTTCATTTTTACGGAGTCACCTAGTGCAG” was tested, and the binding signal was 8480 fluorescence intensity (a.u.).
With “GCCGCCGCCCGCCGCCGCCGAGACCGACCCGACCACGATGCGGAGTCACCTAGTGCAG” the binding signal was 8960 fluorescence intensity (a.u.).
For “TAATGTATGACGCCGTTGACTTTTTGATTAACGTTTGACCCGGAGTCACCTAGTGCAG”, the binding signal was 34800 fluorescence intensity (a.u.).
For “GTGTGGCGGACATGTGGGCCCATGATTTTTATTATTTTTCCGGAGTCACCTAGTGCAG”, the binding signal was 9790 fluorescence intensity (a.u.).
“TTCTGTTTGGGTTTTGATTTGTTTCGGTTTGGCTGTTCTTCGGAGTCACCTAGTGCAG” was tested, and the binding signal was 10600 fluorescence intensity (a.u.).
With “ATTTTAATTAATCTCGTGTTGGGTTCTTATATGGTTTTTCCGGAGTCACCTAGTGCAG” the binding signal was 8350 fluorescence intensity (a.u.).
For “GTCCGCATCGAGCCGCAGATCTTTCTCACCGCCACCGATGCGGAGTCACCTAGTGCAG”, the binding signal was 8140 fluorescence intensity (a.u.).
For “TATTGGAACTATTACGACCACATGCTCTCTTCCTACTCTCCGGAGTCACCTAGTGCAG”, the binding signal was 9770 fluorescence intensity (a.u.).
“ATATCTGCTTCTACGTCGTCTACGAAGCCGCCGAGACGTCCGGAGTCACCTAGTGCAG” was tested, and the binding signal was 9320 fluorescence intensity (a.u.).
With “GCCCTTAACGCGATCATGTAACAATGTATCTAAGCCTATACGGAGTCACCTAGTGCAG” the binding signal was 8200 fluorescence intensity (a.u.).
In the case of “TATCTTAGGGCATGTTTGGTTGTACGGATCGTACCTGACTCGGAGTCACCTAGTGCAG”, the binding signal is reported as 9620 fluorescence intensity (a.u.).
With “TTTTCAGCGTGTGCATCACATGGTCCGTATCTTTAATACTCGGAGTCACCTAGTGCAG” the binding signal was 8520 fluorescence intensity (a.u.).
With “GAGTAGAGGTGGGAGGAAGCGGTGGTGTGGTGGGGTGGGGCGGAGTCACCTAGTGCAG” the binding signal was 22100 fluorescence intensity (a.u.).
For “CAGGTGGACGGCGGTGGTGGTGGTGGTGGTGGCGGCGATGCGGAGTCACCTAGTGCAG”, the binding signal was 17000 fluorescence intensity (a.u.).
With “GTTTACATGTGTAGATCTAATGATGCGTTCAATCTAGTTTCGGAGTCACCTAGTGCAG” the binding signal was 8860 fluorescence intensity (a.u.).
With “CTAAATTAATGGTCGCTTTGACTTTTTTTATGTAATGTTTCGGAGTCACCTAGTGCAG” the binding signal was 14700 fluorescence intensity (a.u.).
In the case of “GGGCGGAGAGTTGGGGTTTGGGTTGGTGGCGGTGGGCCGGCGGAGTCACCTAGTGCAG”, the binding signal is reported as 14800 fluorescence intensity (a.u.).
For “ACACCGCACCGCCGCAATCGTTGGCACAAGCTACAACCCTCGGAGTCACCTAGTGCAG”, the binding signal was 8540 fluorescence intensity (a.u.).
For “AGAAAAGAATCTACAGTACCCACATGGCATACTCTCTTTTCGGAGTCACCTAGTGCAG”, the binding signal was 9950 fluorescence intensity (a.u.).
In the case of “CCTACTTGTTGGCTTCTATCTCCTGTTAATTAATTTCTCACGGAGTCACCTAGTGCAG”, the binding signal is reported as 8450 fluorescence intensity (a.u.).
With “GTAGTAGGGGAGGAGTGTATCTAGTAGTATAGGGAGGGAGCGGAGTCACCTAGTGCAG” the binding signal was 13000 fluorescence intensity (a.u.).
“CACCACCGTGCACTTCACAATTCACACTACTCCTTCAGATCGGAGTCACCTAGTGCAG” was tested, and the binding signal was 8340 fluorescence intensity (a.u.).
With “GGTTTTTTCGGTTTTCGGTTGTCAGTTCGGTTTCTGTTTTCGGAGTCACCTAGTGCAG” the binding signal was 15400 fluorescence intensity (a.u.).
For “GGCCGGCGACGCTGAACGGGGTGGGGTAGTCTGCTATTTACGGAGTCACCTAGTGCAG”, the binding signal was 18000 fluorescence intensity (a.u.).
“TTCCTATGTTTTTCCTGTGTTTTGTAATTCTCTGTTTTACCGGAGTCACCTAGTGCAG” was tested, and the binding signal was 10600 fluorescence intensity (a.u.).
For “TTGCTCACCAGAGCTACTACTACCGGTCTGTCACGCTCACCGGAGTCACCTAGTGCAG”, the binding signal was 9180 fluorescence intensity (a.u.).
“TTGTTACTACATTTCCTGTACTATTTTACTGTCTGATTTACGGAGTCACCTAGTGCAG” was tested, and the binding signal was 8460 fluorescence intensity (a.u.).
For “GATTTTTTTTTTCTCGTCTCCTCGTTTTTGCTTGCCTTTCCGGAGTCACCTAGTGCAG”, the binding signal was 19200 fluorescence intensity (a.u.).
For “CTCCGCCGCCACGCTCGCCCGCTGTTTGCTCCGTCCGCAGCGGAGTCACCTAGTGCAG”, the binding signal was 8350 fluorescence intensity (a.u.).
In the case of “CCGCTGCCGCTTCCGCTTCCGCTTCTTCCGTTCTGGAGACCGGAGTCACCTAGTGCAG”, the binding signal is reported as 10400 fluorescence intensity (a.u.).
With “TTCTTGGGGCTGGAGAGGGTGGGGATGGTGGTGCGGATGCCGGAGTCACCTAGTGCAG” the binding signal was 15000 fluorescence intensity (a.u.).
“TTGTTCTTGCTGCATTTCTTCTTCTCGTTTTTTTTTCTTTCGGAGTCACCTAGTGCAG” was tested, and the binding signal was 16900 fluorescence intensity (a.u.).
For “ATCCCACCGTGGCGCCACCCTATTGGGCCCTACTCTTCAGCGGAGTCACCTAGTGCAG”, the binding signal was 8780 fluorescence intensity (a.u.).
“ATCTGGTAACTCAAGTGCTCTCTTCCTGACTGCTGCAGCACGGAGTCACCTAGTGCAG” was tested, and the binding signal was 9470 fluorescence intensity (a.u.).
In the case of “CTTATCTCATTTTATCTCGGTTTTTGTTAACTTGTTTTTTCGGAGTCACCTAGTGCAG”, the binding signal is reported as 18200 fluorescence intensity (a.u.).
With “GGATACGGCACCTTTGCGAGCTGCGTCGACCGCTCCGCCGCGGAGTCACCTAGTGCAG” the binding signal was 9650 fluorescence intensity (a.u.).
“TGTTCTGCCGGGGTTGTTGCTTACTGATGCAAAACTCTTTCGGAGTCACCTAGTGCAG” was tested, and the binding signal was 9240 fluorescence intensity (a.u.).
For “CGGGGAGGAGGGAGGAATAAATACGTCCTAGTCGATCAGCCGGAGTCACCTAGTGCAG”, the binding signal was 8150 fluorescence intensity (a.u.).
With “GCTTACTGGTTATGGTTGGTAGGGTTGGACGTGTAACAGACGGAGTCACCTAGTGCAG” the binding signal was 20900 fluorescence intensity (a.u.).
In the case of “AGCCGATCAGCTTCCAGCTCTTCATCCCAGCTTGCATCGTCGGAGTCACCTAGTGCAG”, the binding signal is reported as 9300 fluorescence intensity (a.u.).
For “TGTACTGTAGGGGTGGGATTGTGATTGGAAAATGAATGAACGGAGTCACCTAGTGCAG”, the binding signal was 18600 fluorescence intensity (a.u.).
With “GCCTTCTCCATCTCTCTGCTTCTTTTGTTTGTTTTTCTTTCGGAGTCACCTAGTGCAG” the binding signal was 13000 fluorescence intensity (a.u.).
For “GGCCTATATATAACCATTGCTGTTGCCCTAAGAATGAATGCGGAGTCACCTAGTGCAG”, the binding signal was 9380 fluorescence intensity (a.u.).
In the case of “TGTGGATGGCGGGGCGAGGCGGAATGGGGCGAATGCGGCGCGGAGTCACCTAGTGCAG”, the binding signal is reported as 8240 fluorescence intensity (a.u.).
For “ATACTTCATCCGTTTCTAAATATTTGATGCCGTTGACTTTCGGAGTCACCTAGTGCAG”, the binding signal was 17600 fluorescence intensity (a.u.).
With “GGTTTTCATGGTGCTGTGGATGTTCACTAGCTTTGGAGGGCGGAGTCACCTAGTGCAG” the binding signal was 10900 fluorescence intensity (a.u.).
“GGGAGGGGTGGCTCGGCGGCGGTGCGGGGTGGCGGTGCTCCGGAGTCACCTAGTGCAG” was tested, and the binding signal was 18700 fluorescence intensity (a.u.).
In the case of “ACCTGTTTCGTTCGTCCACGCCAGCGCCAACCGGACATGACGGAGTCACCTAGTGCAG”, the binding signal is reported as 9460 fluorescence intensity (a.u.).
In the case of “GGTGGTGGTGGTGGTGCCGGAGCTGGGGAGAAGAGGAGGACGGAGTCACCTAGTGCAG”, the binding signal is reported as 9350 fluorescence intensity (a.u.).
“GAGTGTATTTCATCTCAAGTTAGCATGCGAGTTTTTTTTACGGAGTCACCTAGTGCAG” was tested, and the binding signal was 8210 fluorescence intensity (a.u.).
In the case of “CGCGGGTGGTCTGGTCTCTCTCTCGTATCGTATCGTATCACGGAGTCACCTAGTGCAG”, the binding signal is reported as 16700 fluorescence intensity (a.u.).
With “GTTATGTTAGGTCTGGTTTTTTGGCTGTAGCAGCAGCAGTCGGAGTCACCTAGTGCAG” the binding signal was 8510 fluorescence intensity (a.u.).
In the case of “AATCCATTTCCCATTCGCCATTCCCCATCCTTATCTCTTACGGAGTCACCTAGTGCAG”, the binding signal is reported as 8660 fluorescence intensity (a.u.).
